# According to ChEMBL document CHEMBL3988442, “University of Dundee, Small-Polar-MMV Screening Library” (2021):
# The whole screen tested about 48,000 compounds, of which about 13,000 (27%) showed an effect of 50% or more. The list shows a part of the results.
# Test system: Wolbachia pipientis
# Test: Anti-Wolbachia Cell-Based Screen
# Assay type: functional
# Design: scale not given: in the data most compounds retested in dose-response had high values
# Conditions: 5 µM
row,Structure (SMILES),Percent Effect [%]
1,Cc1cnc(N2CCc3c(CNc4ccnc(C)n4)cncc3C2)nc1.Cl,94.65
2,O=c1ccc(-n2ccnc2)nn1CCNS(=O)(=O)c1ccccc1Cl,-3.668
3,O=C(Cc1cc2c(cc1Cl)OCCO2)N1CC[C@H](CO)[C@H](O)C1,7.536
4,COc1cccc(/C=C/CCN2CCN(S(C)(=O)=O)CC2)c1,-6.634
5,Cc1nc(CN2CCc3ncnc(-c4ccncc4)c3CC2)cs1.O=C(O)C(F)(F)F.O=C(O)C(F)(F)F,-2.21
6,Cc1ccc(CN2CC(C(=O)Nc3ccccc3)C3(CCOCC3)C2)s1.O=C(O)C(F)(F)F (stereo not drawn),-15.56
7,Cn1ncc2c(N3CCS(=O)(=O)CC3)nc(C3CCCC3)nc21,-3.304
8,O=C(Nc1ccccc1OCCc1ccccn1)N1CCOCC(O)C1 (stereo not drawn),83.92
9,CCN1CCc2nc(N3CCOCC3)nc(NC(C)C)c2C1,-4.113
10,CCn1cnnc1CNC(=O)N1CCC(OCc2ccccc2)CC1,128.6
11,COC(=O)c1cnc(/C=C/c2ccc(C(=O)O)cc2)s1,-4.44
12,CC(=O)Nc1cccc2c1ccn2CC(=O)Nc1nc[nH]n1,99.64
13,Cc1noc(C2CCCN(C(=O)c3cc(Cl)c(Cl)n3C)C2)n1 (stereo not drawn),3.125
14,COC(=O)C1CCCCN1C(=O)c1ccccc1F (stereo not drawn),1.901
15,COc1ccc(NC(=O)N2CCC(CSC)C2)cc1C (stereo not drawn),-50.59
16,CNc1nc(CNC(=O)Nc2cccc(F)c2C)cs1,-1.885
17,COc1ccc(Cc2ncc3c(n2)CN(C(=O)C2COCCO2)C3)cc1 (stereo not drawn),-5.777
18,Cc1ccc2c(c1)CN(C(=O)c1cnc(C)cn1)C(CN(C)C)CO2.Cl (stereo not drawn),102.7
19,O=C(c1cnc(Nc2ccccc2)nc1)N1CCS(=O)(=O)CC1,6.856
20,O=C(O)C(F)(F)F.O=C(c1cccc(Cl)c1)N1CC[C@H]2[C@H]1CCN2CC1CC1,-19.81
21,COc1ccc2c(c1)CCCC2CC(=O)NCC(C)(C)C(=O)O (stereo not drawn),-16.88
22,CCOCc1ncn2c1CN(S(=O)(=O)c1cccc(C)c1)CC2,-2.947
23,CNC(=O)c1nnn(-c2ccccc2F)c1-c1ccccn1,-7.96
24,CCSc1ccc(C(=O)N2CCC3(CCC(=O)N(C)C3)CC2)s1,103.4
25,CC(NCc1cnc(C2CCC2)s1)c1ccccc1-n1cccn1 (stereo not drawn),-10.15

row,Structure (SMILES),Percent Effect [%]
1,Cc1cn2nc(N3CCCC3Cn3cccn3)sc2n1 (stereo not drawn),112.3
2,Cc1nccn1CCC1CCN(C(=O)C2CC3(CCNCC3)CN2)CC1 (stereo not drawn),104.8
3,Cc1nn(C)c(C)c1NC(=O)CNC(c1ccccc1)C1CCC1 (stereo not drawn),-2.911
4,Cc1cccc2cc(CNCCCN3CCOCC3)c(=O)[nH]c12,-14.11
5,CC(C)C(NC(=O)c1nc(N2CCOCC2)ncc1Cl)c1cccs1 (stereo not drawn),8.573
6,CC(NC(=O)NCc1ccc(Cl)s1)c1ccccn1 (stereo not drawn),3.359
7,c1ccc(-c2nc(CNC3CCc4ncnn4C3)no2)cc1 (stereo not drawn),109.8
8,CCCn1nnc(NCc2ccccc2OCc2ccc(Cl)cc2)n1,104.8
9,Cc1nnc(NC(=O)NCc2ccoc2)s1,74.81
10,COCC(=O)N1CCN(CCn2cccn2)c2nc(C)ccc2C1.O=C(O)C(F)(F)F,116.6
11,CC(C)C(=O)N1CCN(S(=O)(=O)C2CC2)CC2(CC(=O)N(C)C2)C1 (stereo not drawn),-3.068
12,CCCc1nnsc1C(=O)NCC1CCN(C(=O)c2ccncc2)CC1,2.794
13,Cc1cc2occ(CC(=O)N3CCC4(CCCN(C)C4=O)C3)c2cc1Cl (stereo not drawn),-29.71
14,Cc1cc(S(=O)(=O)NCC(C)(C)N)c(F)cc1F.Cl,106.9
15,CCN(C)S(=O)(=O)N(CC)Cc1ccc2c(c1)OCO2,0.6799
16,CCc1nsc(N2CCCN(C(=O)COc3ccccc3)CC2)n1,6.055
17,Cn1cccc1CN1CCC2(CC1)CCN(C(=O)c1cnccn1)CC2.O=C(O)C(F)(F)F,3.989
18,O=C(Cc1ccccc1Cl)Nc1ccn(CCN2CCOCC2)n1,-48.65
19,CCC(C)NC(=O)Cn1ccc2sc(C)cc2c1=O (stereo not drawn),106.2
20,O=C(O)c1ncccc1OCC(F)(F)F,2.885
21,COc1ccnc(N2CCN(Cc3ncc(-c4ccccc4)o3)CC2)n1,-5.442
22,CC(=O)N1N=C(c2cccs2)OC1C(=O)NCc1ccc(C)o1 (stereo not drawn),124.5
23,Cc1noc(C(C)N2CCN(Cc3cccc(C#N)c3)CC2)n1 (stereo not drawn),7.153
24,O=C(c1cc(F)ccc1F)C1CCN(C(=O)c2ccccn2)CC1,7.01
25,c1ccc(-c2noc(CNC3CCCN(c4cccnn4)C3)n2)nc1 (stereo not drawn),15.74

row,Structure (SMILES),Percent Effect [%]
1,O=C(NCc1cccnc1)C1CN(c2cnc3ccccc3n2)CCN1 (stereo not drawn),-3.228
2,c1cn(Cc2ccc(N3CCCN(C4CCCC4)CC3)nc2)cn1,96.41
3,CCc1nnc(CN(C)CC2CCCCC2)o1,93.73
4,CS(=O)(=O)N1CCN(C(=O)CN2CCCc3c(F)cc(F)cc32)CC1,12.08
5,CC(NCCN1CCC(N(C)C)CC1)c1ccc(F)cc1N(C)C (stereo not drawn),-1.854
6,CC[C@H](CO)NC(=O)c1coc(COc2ccccc2F)n1,-31.99
7,CCC[C@@H]1CN(Cc2cc(OC)c3c(c2)OCO3)C[C@H]1C(=O)O,0.814
8,CC(=O)Nc1nc(C(=O)NC(C)c2ccc(C#N)cc2)cs1 (stereo not drawn),80.7
9,Cc1csc(N2CCCN(C(=O)c3nccnc3N)CC2)n1,0.5076
10,Cc1cccc(OCC2CCCN(C(=O)CN(C)C3CCNCC3)C2)c1 (stereo not drawn),-1.159
11,CN(Cc1ccsc1)C(=O)c1cccc(NS(C)(=O)=O)c1,8.391
12,CCC(CO)N(Cc1ccco1)Cc1c(C)nn(C)c1Cl (stereo not drawn),113.8
13,COC(=O)CCCC(=O)N(C)CC1Cc2ccccc2CN1C (stereo not drawn),-6.642
14,Cc1nc(O)cc(C2CCN(C(=O)c3ccsc3)CC2)n1,-4.98
15,Cc1noc(C)c1C(=O)N(C)C(C)c1cccnc1 (stereo not drawn),4.505
16,COc1cc(CC2CC(c3ccc4c(c3)OCO4)=NO2)cc2c1OCO2 (stereo not drawn),92.75
17,CC(=O)NC1CCCN(C(=O)Nc2cnc3c(cnn3C(C)C)c2)C1 (stereo not drawn),-1.693
18,CS(=O)(=O)N1CCC2(CC1)CC(OCC1CCOCC1)CO2 (stereo not drawn),-4.18
19,COc1cc(CN(C)C(=O)NCc2cccnc2OC)ccc1SC,-20.02
20,O=C1NC[C@@]2(C(=O)O)CN(Cc3cccc(C(F)(F)F)c3)C[C@@H]12,-16.76
21,Cc1ncc2c(n1)CN(CC1CCCCO1)CC2 (stereo not drawn),1.379
22,O=C(NCc1nnc2ccccn12)N1CCOC(c2cccs2)C1 (stereo not drawn),-3.405
23,CC(CCSc1ccccc1)N1CCCN(C(N)=O)CC1 (stereo not drawn),1.732
24,O=C(NCCc1nc(-c2ccccn2)no1)c1ccc(C2CCCO2)s1 (stereo not drawn),1.168
25,CCOC(=O)N1CCN(c2nc(NCCCO)c3ccccc3n2)CC1.Cl,3.007

row,Structure (SMILES),Percent Effect [%]
1,CC(C)Nc1nc2c(c(NC3CC3)n1)CCN(C1CCOCC1)CC2,-24.37
2,O=C(NCCc1cc2nc(-c3ccncc3)ccn2n1)C1CC1,124.8
3,Cc1ncc(C(=O)NCCOc2ccccc2F)c(C)n1,-10.65
4,CCCSc1nc(N)c(NC(=O)c2ccc(OC)c(OC)c2)c(=O)[nH]1,-5.573
5,CC(C)n1ccnc1C1CCN(C(=O)c2ccccn2)CC1,-22.55
6,O=C(CSC1=NS(=O)(=O)c2cc(Cl)ccc2N1)c1ccccc1,112.7
7,CC(NCC1CCN(CCO)CC1)c1ccc(Cl)cc1 (stereo not drawn),5.926
8,Cc1nc(CN(C)c2nccc(C(F)(F)F)n2)cs1,-8.606
9,CN1CCCc2sc(C(=O)NCc3cccnc3)nc21,-7.154
10,NC(=O)c1cccc(CNC/C=C/c2ccccc2)c1,-6.459
11,O=c1ccc2c([nH]1)CCC(NS(=O)(=O)C1CC1)C2 (stereo not drawn),112.2
12,CNc1cc(C(=O)N(C)Cc2cc(-c3cccs3)n[nH]2)ccn1,11.01
13,COc1ccccc1N1CCCC(Nc2nccnc2C#N)C1 (stereo not drawn),-6.167
14,CCc1noc(CNc2cc3c(cc2Cl)OCCCO3)n1,-0.8134
15,CNC(=O)C1(c2cnccn2)CCCN1C(=O)c1ccccc1F (stereo not drawn),99.27
16,O=C(Nc1cccc(CN2CCC(CO)CC2)c1)c1cc(Cl)c[nH]1,101.9
17,Cc1cccnc1N1CCN(C(=O)CCc2cn3ccccc3n2)CC1,-2.508
18,COCCC(=O)N1CCC(Nc2ncc(Cl)cn2)CC1,-4.765
19,CCN1CCNC(=O)C12CCN(S(=O)(=O)c1ccccc1)CC2,-28.29
20,COC(=O)CN(Cc1ccccc1C)C(=O)COCC1CC1,5.451
21,COc1ccc(S(=O)(=O)Cc2cc(C)on2)cc1,3.84
22,O=C(CCCn1ccnc1)N[C@H]1CN(C2CCCC2)C[C@@H]1C1CC1,-1.542
23,O=C(Cc1ccc(F)cc1)NCCNc1cc(N2CCCC2)cnn1,105.1
